About 83,000 compounds went through this panel and 20% of them were active in at least one assay; those are over-represented in the sample as a whole.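 Plates (96-well) were seeded with cells, treated with compound at one concentration, and incubated for 48 hours before percent growth was determined.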 Unmarked numbers belong to inactive results. Calls of active or inactive are those of the source. The calls were made as follows: active = growth percent below 10; inactive = the rest.
Tested on: SR leukemia
Experiment: NCI-60 one-dose screen, 48 h (100 = growth as untreated, 0 = no growth, -100 = all killed)
Conditions: 10 µM unless noted

Row | SMILES | growth
1 | COc1cc2nc(NC3CCC3)nc(NC3CCN(C(C)C)CC3)c2cc1OC | 2.34% (active)
2 | COc1ccc(C2C3=C(COC3=O)N(CCO)c3cc4c(cc32)OCCO4)cc1 (centres undefined) | 31.6%
3 | NC(=O)CSc1nc(-c2ccc(F)cc2)cc(-c2ccco2)n1 | 94.5%
4 | Cc1ccc2nc(NC(=O)CSC(=S)N3CCN(c4ccccc4)CC3)sc2c1 | 98.7%
5 | O=C1N=c2ccccc2=C1c1sc(=Nc2ccccc2)n(Nc2ccccc2)c1O | 99.2%
6 | CN1C(=O)N(C)C2(c3ccccc3)n3c(s/c(=C\c4ccccc4)c3=O)=NNC12c1ccccc1 (centres undefined) | 71.9%
7 | Cn1c(/C=C(\C#N)c2ccccc2)nc2c(N3CCOCC3)nc(Cl)nc21 | 10.7%
8 | O=C(CN1C=NC2C(N3CCOCC3)=NC=NC21)c1cccc2ccccc12 (centres undefined) | 85.1%
9 | O=c1c2cccc(F)c2sc2c(N3CCNCC3)nc3ccccc3c12 | 3.21% (active)
